# Results: the OligoGym collection
# Biological target: TJP3
# Test: pooled miR-30 sensor sort-seq; sequence = guide strand
# Details: shRNA
# Further: reference of the scale not given here.
row,Sequence,sensor-assay potency score (higher = more potent)
1,TCGTAGTCGCTGTTAACGCGGC,-0.824
2,ATAGGTTCGCATGCTGTCCTGT,-0.0267
3,TTGACGCCAAACTCTTCGCTGT,-0.592
4,TTCATCTGCACGTCCTGCCGTG,-0.0273
5,TTGAGCTCCTGGTACCAGGTGT,0.444
6,TTCAGTGACAGGTTCTGGCTAG,0.155
7,TACCACGTCAGATACAACCATG,-1.34
8,TAGAATGAGATCTCCTTCCTGC,0.597
9,TCTAGTTTGATGATCTTGGAGG,-0.916
10,TTCTGGAATCTACTGAACTTTC,-1.4
11,ATCGTCTTCATCCGAGTCCTGG,-0.452
12,TACAACCATGGATCCACCGGGC,-0.563

# Biological target: TKT
# Test: as above
# Details: shRNA
row,Sequence,sensor-assay potency score (higher = more potent)
1,TAAAAGACAGTTGATGTGGGGA,0.52
2,TTGAAGATCTCCGAGAAGGTGG,0.421
3,TAGATGATGGCATTTTCTGGGC,-0.904
4,TTGATGTGGGGACTGACCGAAA,-0.805
5,TTTCTTTCTTCAGCAGTTCGGC,-0.762
6,TTGCTCTTCAGGACCACCTTGG,-0.197
7,TTGTCCAGCTTATAGATGCTGG,-1.07
8,TTGTCGAAGTATTTGCCGGTGT,-0.129
9,TCCTTTTTGAAGATCTCCGAGA,-0.964
10,TTTTTGCTCTGGATCTGGCTGT,0.312
11,TTGTCCCCAACTTTGTAGCTGG,-0.755
12,TTCTGGTAGATGTCCATCTGGT,-0.51
